High-throughput results as filed in PubChem.
A selection: hits, their analogues and other compounds. The true share with any hit is near 2.6%.
p53ts 39C tox: cytotoxicity in p53ts cells at nonpermissive temperature. H1299-p53A138V viability at 39C, ATP luminescence, 24 h. Potency, µM (titrated, usually from 46.1 µM), most hits filed as cytotoxic. actives 1.5% (n = 130,000); note: nearly all actives have a fitted effect of over 55% in size
FLuc inh: firefly luciferase inhibition; actives 2.2% (n = 72,000); P08659; AID 411; purified firefly luciferase, luminescence, 8 min; Potency, µM (series often up to 57.1 µM), actives largely listed as inhibitors; note: nearly all actives have a fitted effect of over 40% in size
Target sequence (P08659 whole entry, looked up): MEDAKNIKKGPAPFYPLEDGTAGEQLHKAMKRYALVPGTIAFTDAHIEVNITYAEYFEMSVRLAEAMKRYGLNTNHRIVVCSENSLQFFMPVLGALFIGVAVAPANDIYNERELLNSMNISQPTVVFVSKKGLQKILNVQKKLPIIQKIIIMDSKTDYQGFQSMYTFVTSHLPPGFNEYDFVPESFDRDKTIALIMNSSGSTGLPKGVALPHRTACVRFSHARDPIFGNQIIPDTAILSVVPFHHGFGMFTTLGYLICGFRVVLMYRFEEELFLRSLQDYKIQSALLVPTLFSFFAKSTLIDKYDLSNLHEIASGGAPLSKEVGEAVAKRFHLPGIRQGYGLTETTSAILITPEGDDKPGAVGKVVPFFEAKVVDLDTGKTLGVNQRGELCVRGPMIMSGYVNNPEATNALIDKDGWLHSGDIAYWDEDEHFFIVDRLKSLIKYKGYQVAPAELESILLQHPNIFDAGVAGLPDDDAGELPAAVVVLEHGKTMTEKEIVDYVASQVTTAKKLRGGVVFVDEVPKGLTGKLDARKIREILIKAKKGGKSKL
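Compounds were tested as concentration series (qHTS) against purified P. pyralis luciferase with luciferin and 10 uM ATP in 50 mM imidazole pH 7.2, 50 mM KCl, 7 mM MgCl2, 0.01% Tween 20, 0.05% BSA. Luminescence was read after 8 min at ambient temperature.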
p53ts 32C kill: kills p53ts cells at the permissive temperature; actives 0.93% (n = 130,000); Potency, µM (top dose mostly 46.1 µM), actives largely listed as cytotoxic; H1299-p53A138V at 32C, ATP luminescence viability, 24 h; note: nearly all actives have a fitted effect of over 55% in size
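ATP-content luminescence (ATPlite) read-out after 24 h compound exposure at 32C in H1299-p53A138V cells (600/well). Tested up to 46 uM. Normalized to DMSO (0%) and 100 uM tamoxifen (100% killing); Hill-fit AC50.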
Large screens that a line does not name were inactive; ! = not confirmed by another sample. Calls come from the whole dose curve; as a rule, active = well fitted curve in the direction sought with a large enough effect; inconclusive = small, poorly fitted or top-dose-only effect, or another doubt; inactive = no such curve, though single readings can be large; an effect the other way counts as inactive or inconclusive.

O=S(=O)(NCCCCCCc1ccccc1)c1cccc2c(Cl)cccc12	none
COc1ccc2nc3sc(C(=O)Nc4cc(Cl)c(OC)cc4OC)cc3cc2c1	p53ts 39C tox 6.3µM, p53ts 32C kill inconclusive (no result: FLuc inh)
CCOc1cc(CNCCSc2nnnn2C)ccc1OCc1ccc(Cl)cc1Cl	p53ts 39C tox 12.6µM, p53ts 32C kill 35.5µM (no result: FLuc inh)
O=C(COC(=O)c1ccccn1)Nc1nccs1	none
COc1ccc(-n2ccnc(NCCc3ccc(S(N)(=O)=O)cc3)c2=O)cc1	none (no result: FLuc inh)
CCOc1ccc(-n2nc3ccc(NC(=O)c4ccc(-c5cccc(Cl)c5)o4)cc3n2)cc1	p53ts 39C tox 7.9µM, p53ts 32C kill inconclusive (no result: FLuc inh)
O=C(COc1ccc(F)cc1Br)N1CCc2ccccc21	FLuc inh 7.94µM
Cc1cc(N2CCN(C)CC2)nc2ccc(NC(=O)c3ccc4c(c3)OCO4)cc12	FLuc inh 25µM, p53ts 32C kill inconclusive
Nc1nnc(CC(=O)N/N=C\c2cc([N+](=O)[O-])ccc2O)s1	none (no result: FLuc inh, p53ts 32C kill)
Cc1cccc(OCCCn2c(CCNC(=O)C(C)(C)C)nc3ccccc32)c1	none (no result: FLuc inh)
CC(CNC(=O)CCc1cn(Cc2ccccc2Cl)c2ccccc12)c1ccccc1 (centres undefined)	none (no result: FLuc inh)
COc1ccc(N(CC(=O)Nc2ccc(C)c(C)c2)S(=O)(=O)c2ccc(C)cc2)cc1OC	none (no result: FLuc inh)
O=S(=O)(NCc1ccc(F)cc1)c1ccc2[nH]c3c(c2c1)CCCC3	none (no result: p53ts 39C tox, FLuc inh)
C[C@@]12CCC(=O)C=C1CC[C@H]1[C@@H]2[C@@H](O)C[C@]2(C)[C@@H]1CC[C@@]2(O)C(=O)CO	none (no result: p53ts 39C tox, p53ts 32C kill)
Cc1ccc(N(C)C(CNS(=O)(=O)c2ccccc2)c2ccccc2)cc1 (centres undefined)	p53ts 39C tox inconclusive (no result: FLuc inh)
CC(C)(C)c1ccc(-c2cc(N)n[nH]2)cc1	p53ts 39C tox inconclusive, FLuc inh 13µM, p53ts 32C kill inconclusive
CC(C)NC(=O)c1ccc2c(c1)nc1n2CCCCC1	none (no result: FLuc inh)
Cc1ccc(OCC(=O)Nc2nnc(S(=O)(=O)N3c4ccccc4CC3C)s2)cc1 (centres undefined)	none (no result: FLuc inh)
CCSc1nc2ccccc2n1S(=O)(=O)c1ccccc1	none
Cc1cc(C)cc(NC(=O)c2cc(S(=O)(=O)N3CCCC3)ccc2F)c1	p53ts 39C tox inconclusive (no result: FLuc inh)
Cc1cc(Nc2ccc(N=Nc3ccc(O)c4ncccc34)cc2)nc(C)n1	none
COc1ccc(C(=O)NC2c3ccccc3-c3ccccc32)cc1	none (no result: FLuc inh, p53ts 32C kill)
COc1ccc2nc(Nc3nc(C)c(C(C)=O)s3)sc2c1	p53ts 39C tox inconclusive, FLuc inh 16µM
Cc1cccc(C)c1Nc1c(-c2ccc(N3CCOCC3)cc2)nc2ncccn12	none (no result: FLuc inh)
COCCn1c(C)cc(C(=O)CSc2nc3ccccc3o2)c1C	FLuc inh 7.9µM
COc1cccc(NC(CNS(=O)(=O)c2ccc(C)cc2)c2ccccc2)c1 (centres undefined)	p53ts 39C tox inconclusive (no result: FLuc inh)
O=C1OC2(CCCCC2)OC(=O)C1=CNc1ccc2c(c1)OCO2	none
O=C(CSc1n[nH]c(-c2ccccc2Cl)n1)N1CCN(c2ccccc2)CC1	none (no result: FLuc inh)
O=C(O)c1ccc(Cl)c(S(=O)(=O)Nc2ccccc2F)c1	none (no result: FLuc inh)
Fc1ccc(Nc2nc3nonc3nc2Nc2cccc(C(F)(F)F)c2)cc1	p53ts 39C tox 13µM, p53ts 32C kill inconclusive (no result: FLuc inh)
COc1cc(NC(=O)c2cc3c(s2)-c2ccccc2OC3)cc(OC)c1OC	p53ts 39C tox inconclusive, p53ts 32C kill 13µM (no result: FLuc inh)
CCCCNC(=O)c1cnn2c(C)c(Cc3c(C)cc(C)cc3C)c(C)nc12	p53ts 39C tox 16µM, p53ts 32C kill inconclusive (no result: FLuc inh)
CCOc1ccc(CCNC(=O)c2cc3cc4cc(OC)ccc4nc3s2)cc1OCC	none (no result: FLuc inh)
Cc1ccc(Cl)cc1N1CCN(C(=O)c2ccc3c(Cl)c4c(nc3c2)CCCC4)CC1	none (no result: FLuc inh)
COc1ccc(-n2ncc3c(NC(C)(C)CO)ncnc32)cc1	p53ts 39C tox 10µM, p53ts 32C kill 13µM (no result: FLuc inh)
O=C(Nc1ccc2sccc2c1)c1ccc(Cl)s1	p53ts 39C tox inconclusive, FLuc inh 1.6µM
Cc1nc2sc(C(c3cccs3)N3CCOCC3)c(O)n2n1 (centres undefined)	p53ts 39C tox inconclusive, p53ts 32C kill 13µM
CCOC(=O)c1ccc(N2CCN(c3cc(Cl)ccc3C)CC2)c(NC(=O)Nc2cccc(OC)c2)c1	none (no result: FLuc inh)
COc1ccccc1C1Nc2c(sc3nc(C)cc(C)c23)C(=O)N1c1ccccc1 (centres undefined)	p53ts 39C tox 13µM, p53ts 32C kill inconclusive (no result: FLuc inh)
COc1ccccc1-c1nnc(SCC(=O)Nc2ccc(Cl)cc2Cl)o1	none
COc1ccccc1CNc1nc2c(S(=O)(=O)c3ccccc3)nnn2c2ccc(Cl)cc12	p53ts 39C tox inconclusive (no result: FLuc inh)
Cc1ccccc1C(=O)Nc1c(C)nc(Nc2ccccc2)nc1Nc1ccccc1	p53ts 32C kill inconclusive (no result: FLuc inh)
COc1ccc(C(=O)N=c2nc3ccccn3s2)cc1	p53ts 39C tox 0.316µM, FLuc inh 0.501µM, p53ts 32C kill 0.794µM
COc1cc(C2=NOC(C(=O)N3CCCc4ccccc43)C2)cc(OC)c1OC (centres undefined)	none
CC(C)c1ccc(NC(=O)CN2C=NS(=O)(=O)c3ccccc32)cc1	none (no result: FLuc inh)
CCc1ccccc1N1C(=O)N(CC(=O)c2ccc(OC)cc2)c2ccccc2S1(=O)=O	none (no result: FLuc inh)
Cc1ccccc1CCNC(=O)c1ccc2c(c1)nc1n2CCOC1	p53ts 39C tox 6.31µM, p53ts 32C kill 7.94µM (no result: FLuc inh)
O=C(Nc1ccc(N2CCCCC2)cc1)c1ccc(F)cc1	p53ts 39C tox inconclusive, FLuc inh 4µM, p53ts 32C kill 7.9µM
